These results are taken from PubChem BioAssay (NCI).

Among the test systems are DU-145 prostate; K-562 leukemia; MALME-3M melanoma; MDA-MB-231 breast; RXF 393 renal; SF-268 CNS; SF-295 CNS; SF-539 CNS; UACC-257 melanoma; M14 melanoma; HCT-15 colon; HT29 colon; SNB-75 CNS; SNB-19 CNS; U251 CNS; PC-3 prostate; UACC-62 melanoma; LOX IMVI melanoma; SK-MEL-28 melanoma.
Assay in all cases: NCI-60 one-dose screen, 48 h (100 = growth as untreated, 0 = no growth, -100 = all killed)
Holding throughout (conditions): 10 µM unless noted

Compounds without any hit were thinned out: in the full panel of roughly 83,000, 20% have a hit.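 A percent growth of 40 corresponds to 60% growth inhibition; 0 means no net growth; -100 means all cells died. Active threshold: below 10.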 Unmarked numbers belong to inactive results. Active and inactive are the calls of the source.

With `COc1cc(-c2nc3ccccc3[nH]2)ccc1OCC(=O)N=Nc1c(O)[nH]c2ccc(Cl)cc12`, the growth in the assay on DU-145 prostate was -37.8% (active); with K-562 leukemia, -25.4% (active); in the assay on MALME-3M melanoma, -66.9% (active); in the assay on MDA-MB-231 breast it was -87.4% (active); in the assay with RXF 393 renal, -56.5% (active); in the assay with SF-268 CNS, -72.9% (active). Also, the growth was -68.8% (active) with SF-295 CNS; -83.9% (active) in the assay with SF-539 CNS; -18.7% (active) in the assay on UACC-257 melanoma; -71.7% (active) in the assay with M14 melanoma; 77.4% in the assay with HCT-15 colon; -59% (active) in the assay with HT29 colon. Further, the growth in the assay on SNB-75 CNS was -88.4% (active); with SNB-19 CNS it was -93.1% (active); in the assay with U251 CNS it was -95% (active); with PC-3 prostate, -73% (active); with UACC-62 melanoma it was -64.3% (active); in the assay on LOX IMVI melanoma it was -97.1% (active). In addition, in the assay on SK-MEL-28 melanoma, the growth is -65.4% (active).

For the compound `COc1cc(-c2nn(C)nc2-c2cc3ccccc3s2)cc(OC)c1OC`, the growth is 20.1% in the assay on DU-145 prostate; 8.42% (active) in the assay on K-562 leukemia; 76.1% with MALME-3M melanoma; 37.7% in the assay with MDA-MB-231 breast; 35.3% in the assay on RXF 393 renal; 39.8% with SF-268 CNS. Also, the growth was 9.39% (active) with SF-295 CNS; -9.68% (active) in the assay with SF-539 CNS; 54.7% in the assay on UACC-257 melanoma; 10.9% in the assay with M14 melanoma; 16.9% with HCT-15 colon; -1.21% (active) with HT29 colon. Also, the growth was 48.1% in the assay on SNB-75 CNS; 26.7% in the assay with SNB-19 CNS; 20.9% in the assay with U251 CNS; 21.9% in the assay with PC-3 prostate; 26% in the assay with UACC-62 melanoma; 38.3% in the assay with LOX IMVI melanoma. Besides, the growth in the assay on SK-MEL-28 melanoma is 57.6%.

With `Cc1nn(-c2cc(=O)[nH]c3ccc(Cl)cc23)c(N)c1C#N`, the growth is 114% in the assay on DU-145 prostate; 113% with K-562 leukemia; 105% with MALME-3M melanoma; 96.9% with MDA-MB-231 breast; 113% in the assay on RXF 393 renal; 102% in the assay with SF-268 CNS. Further, the growth with SF-295 CNS is 100%; with SF-539 CNS, 99.9%; with UACC-257 melanoma, 107%; in the assay on M14 melanoma it was 110%; in the assay on HCT-15 colon, 103%; in the assay on HT29 colon, 110%. Moreover, the growth was 61.2% with SNB-75 CNS; 108% in the assay on SNB-19 CNS; 102% in the assay with U251 CNS; 95.6% in the assay on PC-3 prostate; 98.8% with UACC-62 melanoma; 92.9% with LOX IMVI melanoma. Also, the growth in the assay with SK-MEL-28 melanoma is 115%.

Turning to `OCc1ccc(N2CCc3cccc(F)c3C2)cc1Cl`, the growth in the assay with DU-145 prostate is 100% [0.1 µM]; in the assay with K-562 leukemia it was 38.5% [0.1 µM]; with MALME-3M melanoma, 104% [0.1 µM]; with MDA-MB-231 breast, 107% [0.1 µM]; in the assay with RXF 393 renal, 103% [0.1 µM]; in the assay on SF-268 CNS, 105% [0.1 µM]. Moreover, the growth was 52.7% [0.1 µM] in the assay on SF-295 CNS; 110% [0.1 µM] in the assay with SF-539 CNS; -14.3% [0.1 µM] (active) with UACC-257 melanoma; 111% [0.1 µM] in the assay on M14 melanoma; 88.9% [0.1 µM] in the assay on HCT-15 colon; 16.2% [0.1 µM] with HT29 colon. Also, the growth with SNB-75 CNS was 108% [0.1 µM]; in the assay on SNB-19 CNS it was 85.2% [0.1 µM]; in the assay on U251 CNS, 53.5% [0.1 µM]; with PC-3 prostate, 89.1% [0.1 µM]; with UACC-62 melanoma, -11.2% [0.1 µM] (active); in the assay on LOX IMVI melanoma, 105% [0.1 µM]. In the assay on SK-MEL-28 melanoma, the growth was 113% [0.1 µM].

On to `CCOc1cc2ncc(C#N)c(Nc3ccc(OCc4cccc(F)c4)c(Cl)c3)c2cc1NC(=O)CCCCC1CCSS1` (configuration not stated), for which the growth with DU-145 prostate is 97.4%; with K-562 leukemia it was 80.3%; in the assay with MALME-3M melanoma, 125%; in the assay with MDA-MB-231 breast it was 96.2%; with RXF 393 renal it was 97.9%; in the assay on SF-268 CNS, 95.7%. For the same compound, the growth was 106% in the assay on SF-295 CNS; 108% in the assay with SF-539 CNS; 81% with UACC-257 melanoma; 93.1% in the assay on M14 melanoma; 97% in the assay on HCT-15 colon; 86.8% in the assay on HT29 colon. In addition, the growth in the assay on SNB-75 CNS is 97.8%; in the assay on SNB-19 CNS, 105%; in the assay on U251 CNS, 82.5%; in the assay with PC-3 prostate, 83.9%; in the assay on UACC-62 melanoma it was 89%; with LOX IMVI melanoma it was 79.5%. Besides, the growth with SK-MEL-28 melanoma is 101%.

As to `O=c1cc(/C(=C2/C=CC=N2)c2ccc[nH]2)c2cc(Cl)ccc2o1`, the growth with DU-145 prostate was 47%; in the assay on K-562 leukemia, 24.8%; in the assay with MALME-3M melanoma, 66.6%; with MDA-MB-231 breast, 71%; in the assay with RXF 393 renal, -29.1% (active); in the assay on SF-268 CNS it was 56.4%. Besides, the growth is 13.9% in the assay with SF-295 CNS; 16.1% in the assay on SF-539 CNS; 38.3% in the assay with UACC-257 melanoma; 35.5% with M14 melanoma; 35.1% in the assay with HCT-15 colon; 47.9% in the assay with HT29 colon. The growth is 24.6% in the assay with SNB-75 CNS; 25.7% in the assay with SNB-19 CNS; 14.4% with U251 CNS; 38.9% in the assay on PC-3 prostate; 42.9% in the assay with UACC-62 melanoma; 34.3% in the assay with LOX IMVI melanoma. Further, in the assay with SK-MEL-28 melanoma, the growth is 61.8%.

Consider `COc1cc2c(cc1-c1c(C)noc1C)ncc1nc(C3CCC(F)(F)CC3)n([C@H](C)COC(F)F)c12`, for which the growth was 71.4% in the assay on DU-145 prostate; 30.5% with K-562 leukemia; 67.5% with MALME-3M melanoma; 44.1% in the assay with MDA-MB-231 breast; 55.8% in the assay on RXF 393 renal; 67.4% in the assay on SF-268 CNS. Moreover, the growth in the assay with SF-295 CNS was 49.3%; in the assay with SF-539 CNS it was 34%; with UACC-257 melanoma it was 34.9%; in the assay with M14 melanoma it was 45.9%; with HCT-15 colon, 16.8%; in the assay on HT29 colon, 17.3%. In addition, the growth was 37% in the assay on SNB-75 CNS; 47.7% in the assay on SNB-19 CNS; 46.8% in the assay with U251 CNS; 33.1% with PC-3 prostate; 17.8% in the assay with UACC-62 melanoma; 14.8% with LOX IMVI melanoma. Also, the growth with SK-MEL-28 melanoma was 54.4%.

Turning to `CSc1nc2c(c(=O)[nH]1)C1(C(=O)Nc3ccccc31)c1c(nc(SC)[nH]c1=O)N2`, the growth with DU-145 prostate is 105%; with K-562 leukemia, 112%; with MALME-3M melanoma it was 93.7%; in the assay with MDA-MB-231 breast, 107%; with RXF 393 renal it was 103%; in the assay with SF-268 CNS, 98.2%. Also, the growth is 103% with SF-295 CNS; 102% with SF-539 CNS; 104% in the assay with UACC-257 melanoma; 97.2% in the assay with M14 melanoma; 107% in the assay on HCT-15 colon; 112% with HT29 colon. In addition, the growth with SNB-75 CNS is 99.5%; with SNB-19 CNS, 106%; with U251 CNS, 97.9%; in the assay on PC-3 prostate, 107%; in the assay with UACC-62 melanoma, 99.8%; in the assay with LOX IMVI melanoma, 102%. The growth in the assay with SK-MEL-28 melanoma was 105%.
